Bioassay records from PubChem.
C diff HTS: C. difficile growth inhibitors, primary screen, HTS; Clostridium difficile clinical isolate growth, OD600, 24 h; active compounds read low; growth activity, negative = inhibition, % at 16 µg/mL (by protocol); 86,000 compounds, 0.25% hits; AID 1259249, 2017;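 active = mean growth activity at or below -80% and every replicate also at or below -80%; inconclusive = mean at or below -80% but some replicate above -80%; inactive = mean growth activity above -80%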
T cruzi growth-1: T. cruzi intracellular proliferation inhibitors, primary screen, cell-based, beta-gal Tulahuen parasites, NIH3T3 host, luminescence; T. cruzi beta-gal in NIH3T3, GalScreen luminescence, 90 h; inhibition, % at 8.34 µM; 77,000 compounds, 5.9% hits;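 active = mean inhibition above about 93%, with at least 55% of replicates each passing it, limit read from the data, passing the limit was not always enough; inconclusive = only one of those two conditions holds; inactive = neither condition holds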
T cruzi growth-2: T. cruzi intracellular proliferation inhibitors, confirmation, cell-based, NIH3T3 host, beta-gal parasite, luminescence, cherry-pick; shares compounds with T cruzi growth-1; T. cruzi beta-gal in NIH3T3, GalScreen luminescence, 90 h; inhibition, % at 8.35 µM; 5,600 compounds, 72% hits; AID 651739, 2012;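 active = mean replicate inhibition above about 95% and at least 55% of replicates individually reaching it, limit read from the data; inconclusive = only one of the two criteria is met; inactive = neither criterion is met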
T cruzi growth-3: inhibitors of intracellular T. cruzi replication, confirmation, NIH3T3 host cells, beta-gal parasites, cherry-pick, set 2; inhibition, % at 2.09 µM; shares compounds with T cruzi growth-1; T. cruzi beta-gal in NIH3T3, GalScreen luminescence, 90 h; 5,600 compounds, 21% hits;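 active = mean inhibition above about 95%, with at least 55% of replicates also reaching it, limit read from the data; inconclusive = meets just one of the two conditions; inactive = meets neither condition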
3T3 cytotox: cytotoxicity in mouse NIH/3T3 fibroblasts, confirmation, cytotoxicity control for T. cruzi proliferation inhibitor project, cell-based, cherry-pick, single point; shares compounds with T cruzi growth-1; NIH/3T3 viability, CellTiter-Glo ATP luminescence, 90 h; cytotoxicity (signal decrease), % at 8.35 µM; 5,600 compounds, 14% hits; AID 651742, 2012;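 active = mean signal decrease across replicates above about 35% based on untreated-well scatter, with enough replicates individually passing, limit read from the data; inconclusive = no rule stated though some were filed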
NIH3T3 tox 2: NIH/3T3 fibroblast cytotoxicity, confirmation, cytotoxicity control, cell-based, cherry-pick, single point, set 2. NIH/3T3 viability, CellTiter-Glo ATP luminescence, 90 h. shares compounds with T cruzi growth-1. inhibition, % at 24.9 µM. 5,600 compounds, 56% hits;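 active = mean loss of cell viability signal at or above a set limit, and enough replicates individually reaching it; inconclusive = meets only the mean limit or only the replicate share; inactive = meets neither condition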
A number is an active result; - = inactive; ? = inconclusive; . = no result given; ! = not active in a repeat. Only a selection was taken, and hits are over-represented in it overall.

SMILES | C diff HTS | T cruzi growth-1 | others
C[C@@H]1CN([C@@H](C)CO)C(=O)CCCn2cc(nn2)CO[C@H]1CN(C)Cc1ccccc1 | - | 121.1 | T cruzi growth-2=-;T cruzi growth-3=-;3T3 cytotox=-;NIH3T3 tox 2=-
CO[C@@H]1CN(C)C(=O)c2cc(NC(=O)c3ccc(F)cc3)ccc2OC[C@@H](C)N(C(=O)CC2CC2)C[C@@H]1C | . | -
C[C@@H]1CN([C@@H](C)CO)C(=O)Cc2cc(NC(=O)Cc3cn(C)c4ccccc34)ccc2O[C@H]1CN(C)CC1CC1 | - | -
CN(C)C(=O)c1cccc(-c2ccc([C@H]3[C@H](CO)N4CCCCN(Cc5cccnc5)C[C@@H]34)cc2)c1 | - | 101 | T cruzi growth-2=107;T cruzi growth-3=-;3T3 cytotox=-;NIH3T3 tox 2=-
COc1ccccc1C#Cc1ccc2c(c1)[C@H]1[C@H](CCN1C(=O)c1ccncc1)[C@@H](CO)N2 | - | .
C[C@H](CO)N1C[C@H](C)[C@@H](CN(C)S(=O)(=O)c2ccc(Cl)cc2)Oc2ccc(NC(=O)Nc3cccc4ccccc34)cc2C1=O | - | .
O=C(Nc1ccc(F)cc1)N1CCCCN2[C@@H](CO)[C@H](c3ccc(C#Cc4ccccn4)cc3)[C@@H]2C1 | - | 122.8 | T cruzi growth-2=107.5;T cruzi growth-3=-;3T3 cytotox=-;NIH3T3 tox 2=-
C[C@@H]1CN([C@@H](C)CO)C(=O)Cc2cc(NC(=O)Cc3cn(C)c4ccccc34)ccc2O[C@@H]1CN(C)Cc1ccccc1 | - | -
N#Cc1cccc(-c2ccc([C@@H]3[C@@H](CO)N4CCCCN(C(=O)Nc5ccc(F)cc5)C[C@@H]34)cc2)c1 | - | 109 | T cruzi growth-2=106;T cruzi growth-3=-;3T3 cytotox=47;NIH3T3 tox 2=98
C[C@H](CO)N1C[C@H](C)[C@H](CN(C)C(=O)Cc2ccccc2)OCCCC[C@H](C)Oc2ccc(NC(=O)Nc3ccc(F)cc3)cc2C1=O | - | -
CCS(=O)(=O)NCC[C@@H]1CC[C@@H](NS(=O)(=O)c2cccc(F)c2)[C@@H](CO)O1 | - | -
C[C@H]1CN([C@@H](C)CO)C(=O)c2cc(NC(=O)NC3CCCCC3)ccc2O[C@@H]1CN(C)Cc1ccc(-c2ccccc2)cc1 | - | -
C[C@H]1CN([C@@H](C)CO)S(=O)(=O)c2ccc(-c3ccncc3)cc2O[C@H]1CN(C)Cc1cncnc1 | - | 104.2 | T cruzi growth-2=99.9;T cruzi growth-3=-;3T3 cytotox=?;NIH3T3 tox 2=34.1
CC=Cc1ccc2n(c1=O)C[C@H]1[C@H](CO)[C@@H](C(=O)NCCN3CCCC3)N(C(=O)NCCC)[C@@H]21 (mixture of isomers) | - | -
COc1ccc(S(=O)(=O)Nc2ccc3c(c2)C(=O)N([C@H](C)CO)C[C@@H](C)[C@@H](CN(C)Cc2ccncc2)OCCCC[C@@H](C)O3)cc1 | - | -
C[C@H]1CN([C@@H](C)CO)C(=O)c2cccc(NC(=O)c3ccc(-c4nccs4)cc3)c2O[C@@H]1CN(C)CC1CCCCC1 | - | -
CN1C(=O)c2cc(NC(=O)c3ccc(F)c(F)c3)ccc2OC[C@@H]2O[C@H](CC(=O)N[C@H]3CCN(Cc4ccccc4)C3)CC[C@@H]21 | - | 104 | T cruzi growth-2=104;T cruzi growth-3=-;3T3 cytotox=-;NIH3T3 tox 2=32
C[C@H]1CCCCO[C@H](CN(C)CC2CC2)[C@@H](C)CN([C@@H](C)CO)C(=O)c2cc(NC(=O)C3CCCCC3)ccc2O1 | - | 102 | T cruzi growth-2=-;T cruzi growth-3=-;3T3 cytotox=-;NIH3T3 tox 2=-
O=C(C1CC1)N1CC[C@@H]2[C@H]1c1cc(C#Cc3ccc(F)cc3)ccc1N[C@@H]2CO | - | -
COc1ccc(S(=O)(=O)N(C)C[C@H]2Oc3ccc(NC(=O)Cn4cnnn4)cc3C(=O)N([C@@H](C)CO)C[C@H]2C)cc1 | - | 100 | T cruzi growth-2=-;T cruzi growth-3=-;3T3 cytotox=-;NIH3T3 tox 2=-
Cc1ccccc1S(=O)(=O)NCC[C@H]1CC[C@H](NC(=O)C2CCCC2)[C@H](CO)O1 | - | .
C[C@@H]1CCCCO[C@@H](CN(C)C(=O)Cc2ccccc2)[C@@H](C)CN([C@H](C)CO)C(=O)c2cc(NC(=O)CCCN(C)C)ccc2O1 | - | -
C[C@H]1CCCCO[C@H](CN(C)Cc2ccncc2)[C@@H](C)CN([C@@H](C)CO)C(=O)c2cc(NC(=O)Cc3ccccc3)ccc2O1 | - | -
COc1cccc(NC(=O)N(C)C[C@H]2Oc3cc(C#Cc4ccc(F)cc4)ccc3S(=O)(=O)N([C@@H](C)CO)C[C@@H]2C)c1 | - | ? | T cruzi growth-2=99;T cruzi growth-3=108;3T3 cytotox=-;NIH3T3 tox 2=52
CN1C(=O)c2cc(NC(=O)c3cccc(Cl)c3)ccc2OC[C@H]2O[C@@H](CC(=O)NC3CCCCC3)CC[C@H]21 | - | 107 | T cruzi growth-2=104;T cruzi growth-3=-;3T3 cytotox=-;NIH3T3 tox 2=38
SMILES | C diff HTS | T cruzi growth-1 | others
O=S(=O)(N[C@@H]1CC[C@@H](CCn2cc(-c3ccc(F)cc3)nn2)O[C@H]1CO)c1ccccc1F | - | -
CN1c2ccc(Br)cc2[C@H]2[C@H](CCN2S(=O)(=O)c2cccc(F)c2)[C@@H]1CO | - | 116.6 | T cruzi growth-2=102.8;T cruzi growth-3=-;3T3 cytotox=-;NIH3T3 tox 2=-
C/C=C/c1ccc([C@@H]2[C@H](CO)N3CCCCN(C(=O)Nc4ccccc4F)C[C@@H]23)cc1 | - | -
C[C@@H]1CN([C@@H](C)CO)S(=O)(=O)c2ccc(C#Cc3ccccc3)cc2O[C@H]1CN(C)S(=O)(=O)c1cn(C)cn1 | - | -
COc1ccc(CN(C)C[C@@H]2OCCCC[C@H](C)Oc3ccc(NC(=O)Nc4ccc(C(F)(F)F)cc4)cc3C(=O)N([C@@H](C)CO)C[C@H]2C)cc1 | -83 | -
COCCNC(=O)C[C@H]1C[C@@H]2c3cc(NC(=O)C4CCOCC4)ccc3O[C@@H]2[C@@H](CO)O1 | . | -
Cc1ccc(S(=O)(=O)N(C)C[C@H]2Oc3cc(C4=CCCC4)ccc3S(=O)(=O)N([C@H](C)CO)C[C@@H]2C)cc1 | - | .
C[C@@H]1CN([C@@H](C)CO)C(=O)c2cc(NC(=O)Nc3ccc(F)cc3)ccc2O[C@@H](C)CCCCO[C@@H]1CN(C)CC1CCCCC1 | - | 117 | T cruzi growth-2=99;T cruzi growth-3=-;3T3 cytotox=?;NIH3T3 tox 2=103
Cc1cccc(S(=O)(=O)N(C)C[C@H]2OCc3ccccc3-c3c(n(C)c4ccccc34)C(=O)N([C@H](C)CO)C[C@H]2C)c1 | . | -
COc1ccc(-c2ccc3c(c2)O[C@H](CN(C)CC2CCOCC2)[C@@H](C)CN([C@@H](C)CO)S3(=O)=O)cc1 | - | -
Cc1ccccc1-c1ccc([C@H]2[C@@H](CO)N3CCCCN(C(=O)Nc4ccc(F)cc4)C[C@H]23)cc1 | - | 101 | T cruzi growth-2=98;T cruzi growth-3=?;3T3 cytotox=94;NIH3T3 tox 2=103
COC(=O)[C@H]1[C@H](CO)[C@H]2Cn3c(ccc(-c4ccc(OC)cc4)c3=O)[C@H]2N1C | - | -
